LmPK inhibitor – blocks Leishmania mexicana pyruvate kinase activity; Q27686; purified LmPK, Kinase-Glo ATP luminescence, 1 h; Potency, µM (titrated, usually from 57.5 µM), hits mostly inhibitors; 290,000 compounds, 0.37% hits
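ATP generated from ADP (0.1 mM) and PEP (0.5 mM) by 0.1 nM LmPK over 1 h at room temperature (pH 7.2 imidazole buffer) was detected by coupled luciferase luminescence. Values were normalized to uninhibited and no-enzyme wells.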
Sm TGR block – inhibitors of Schistosoma mansoni thioredoxin glutathione reductase; Q962Y6; 360,000 compounds, 3% hits; Potency, µM (top dose mostly 114 µM), most hits filed as inhibitors; AID 485364; purified TGR, DTNB reduction, TNB absorbance 405 nm; note: nearly all actives have a fitted effect of over 60% in size
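TGR 20 nM + NADPH 100 uM (dispensed conc.), cpd preinc 15 min RT; start with NADPH (500 uM addition) then DTNB (15 mM addition). Kinetic TNB absorbance, 405 nm filter. Four-parameter Hill fit across titration.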
Cycloheximide cs – counter-screen for Shiga toxin inhibitors: cycloheximide protein synthesis inhibition. cell reporter, cycloheximide protein synthesis inhibition counterscreen. max response, %. 300,000 compounds, 12% hits; in the data active = max response mostly above about 13%, no sharp cut-off; inactive = mostly below about 14%; note: read at 38.3 µM for the half of the compounds with a filed dose
FBPA Giardia inh – Giardia lamblia aldolase inhibition; Potency, µM (titrated, usually from 59.6 µM), most hits filed as inhibitors; purified Giardia FBPA; 290,000 compounds, 0.71% hits; A8B2U2; note: nearly all actives have a fitted effect of over 55% in size
Target sequence (A8B2U2 whole entry, looked up): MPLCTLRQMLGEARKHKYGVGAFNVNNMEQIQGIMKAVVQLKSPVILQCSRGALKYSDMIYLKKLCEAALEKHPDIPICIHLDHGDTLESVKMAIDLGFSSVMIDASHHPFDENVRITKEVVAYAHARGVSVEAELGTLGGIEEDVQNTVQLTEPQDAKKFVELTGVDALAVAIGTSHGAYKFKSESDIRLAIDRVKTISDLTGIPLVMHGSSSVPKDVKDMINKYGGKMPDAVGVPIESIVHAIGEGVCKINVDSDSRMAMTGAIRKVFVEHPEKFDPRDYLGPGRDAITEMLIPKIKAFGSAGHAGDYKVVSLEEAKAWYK
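40 nM FBPA preincubated 10 min at RT with compound (up to 57.5 uM final), then substrate plus GAPDH/TPI/NAD/arsenate coupling and diaphorase/resazurin added. Fluorescence read after 20 min at RT, 525/598 nm.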
TbPYK inhibitor – blocks Trypanosoma brucei pyruvate kinase; 410,000 compounds, 0.12% hits; Potency, µM (highest dose often 76.8 µM), usual class: inhibitors; TbPYK enzyme, Kinase-Glo Plus ATP luminescence, 45 min; note: nearly all actives have a fitted effect of over 50% in size
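T. brucei PYK with substrate was exposed to pin-transferred compounds across a concentration series, then started with 130 uM ADP (final). After 45 min at room temperature, Kinase-Glo Plus luminescence was read, normalized and curve-fitted.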
Shiga toxin inh – Shiga toxin inhibition. Vero cells, Shiga toxin protein synthesis inhibition reporter. inhibition, % at 38.7 µM. 290,000 compounds, 9.2% hits. AID 2315; in the data active = inhibition mostly above about 28%, no sharp cut-off; inactive = mostly below about 43%
Of the large screens only hits and unclear results are named; the others gave an inactive call; ! = not active in a repeat. The sample as a whole holds a higher share of hits than the screen did. Unless noted, calls come from the whole dose curve; as a rule, active = well fitted curve in the direction sought with a large enough effect; inconclusive = small, poorly fitted or top-dose-only effect, or another doubt; inactive = no such curve, though single readings can be large; an effect the other way counts as inactive or inconclusive.

Cc1cc(C)c(NC(=O)Cn2c(=O)n(CCc3ccccc3)c(=O)c3ccccc32)c(C)c1	none (no result: LmPK inhibitor, Cycloheximide cs, FBPA Giardia inh, Shiga toxin inh)
CNC(=O)CO/N=C/c1ccc(N(C)C)cc1	Cycloheximide cs 22, Shiga toxin inh 29
CCOc1ccc(-c2c(C)nn3c(-c4ccccc4)c(C(=O)NCCOC)cnc23)cc1OCC	none (no result: LmPK inhibitor, Cycloheximide cs, FBPA Giardia inh, Shiga toxin inh)
COc1ccccc1Nc1ccc(C(=O)NC2CCCCC2)cn1	Cycloheximide cs 19, Shiga toxin inh 31
Cc1[nH]c2ccccc2c1C(=O)C(=O)Nc1ccc2c(c1)OCCO2	Cycloheximide cs 34.2, Shiga toxin inh 95.8 (no result: FBPA Giardia inh)
Cc1cccnc1Nc1nc(-c2ccccn2)cs1	Cycloheximide cs 47, FBPA Giardia inh inconclusive, Shiga toxin inh 126
CCCOC(=O)c1ccc(NC(=O)COC)cc1	Shiga toxin inh 50
CCCCOC(=O)c1ccc(-c2ccc(/C=N/NC(=S)NCC)o2)cc1	none
Cc1cc(C(=O)N(C)C)sc1-c1ccccc1	Cycloheximide cs 63, Shiga toxin inh 71
CC(=O)c1ccc(NS(=O)(=O)c2c(C)cc(C)cc2C)cc1	Cycloheximide cs 38, Shiga toxin inh 73 (no result: Sm TGR block)
N#C/C(=C\c1ccc(Cl)cc1Cl)c1nc(-c2cccc(Cl)c2)cs1	none (no result: LmPK inhibitor, Cycloheximide cs, FBPA Giardia inh, Shiga toxin inh)
O=C(NN1CCOCC1)c1cc(-c2ccc(Br)s2)nc2ccccc12	none
COc1ccc(C(=O)N2CCn3c(C)ccc3C2C)cc1 (stereo not drawn)	Sm TGR block 28µM, FBPA Giardia inh inconclusive
CC(C)(C)c1nnc2sc(SCC(=O)c3ccccc3)nn2c1=O	Sm TGR block inconclusive
CCc1ccc(-c2cc(C(F)(F)F)n3nc(C(=O)Nc4c(C)nn(Cc5ccc(F)cc5)c4C)cc3n2)s1	none
CCOC(=O)c1sc2ccccc2c1S(=O)(=O)Nc1c(C)cccc1C	none (no result: LmPK inhibitor, Cycloheximide cs, FBPA Giardia inh, Shiga toxin inh)
CCOC(=O)c1cc(OC(=O)c2cc(Cl)ccc2OC)n(-c2ccccc2)n1	none (no result: LmPK inhibitor, Cycloheximide cs, FBPA Giardia inh, Shiga toxin inh)
O=C(O)c1ccc2c(c1)SC1=NS(=O)(=O)CCN12	none
C1=C(c2ccccc2)Nc2ccccc2N=C1c1ccccc1	Shiga toxin inh 36.5
CS(=O)(=O)N1N=C(c2cccs2)CC1c1ccc(Cl)o1 (stereo not drawn)	Cycloheximide cs 36.5, Shiga toxin inh 65.5
CCCOc1ccc(/C(O)=C2/C(=O)C(=O)N(CCCn3ccnc3)C2c2ccco2)cc1 (stereo not drawn)	Cycloheximide cs 28
O=C(NC(=S)Nc1ccc2c(c1)OCO2)c1ccccc1	Sm TGR block 14µM, Cycloheximide cs 47, Shiga toxin inh 102
COc1ccc(C(c2c(O)cc(C)n(Cc3ccco3)c2=O)N2CCN(c3ccccc3)CC2)cc1 (stereo not drawn)	Sm TGR block 3.16µM (no result: LmPK inhibitor, Cycloheximide cs, FBPA Giardia inh, Shiga toxin inh)
COc1cccc(-c2ccc(NC(=O)C3CCCN(Cc4cccc(C)n4)C3)cc2)c1 (stereo not drawn)	none (no result: LmPK inhibitor, Sm TGR block, Cycloheximide cs, FBPA Giardia inh, Shiga toxin inh)
CN(CC(=O)Nc1ccccc1C(F)(F)F)C(=O)c1cc(Cl)nc2ccccc12	none (no result: LmPK inhibitor, Cycloheximide cs, FBPA Giardia inh, Shiga toxin inh)
Cc1ccc(C(c2nnnn2C2CCCC2)N2CCc3ccccc32)cc1 (stereo not drawn)	Cycloheximide cs 22.0
CCC(=O)N(C1=C(NC)C(=O)c2ccccc2C1=O)C(C)C	none
CC(=O)Nc1ccc(NC(=O)c2c(C)nc3ccccn23)cc1	none
CCn1c(CN2CCN(c3ccc(OC)cc3)CC2)nc2cc(S(=O)(=O)N(C)C)ccc21	none
CN(c1ncnc2onc(-c3cccc(Cl)c3)c12)C1CCCCC1	none (no result: LmPK inhibitor, Cycloheximide cs, FBPA Giardia inh, Shiga toxin inh)
Cc1nc2cc(NC(=O)NCc3ccco3)ccc2n1C	Cycloheximide cs 41.3, Shiga toxin inh 85.4
O=C1NCCN(Cc2ccoc2)C1CC(=O)N(Cc1ccccc1)CC1CCC1 (stereo not drawn)	Sm TGR block 10µM, Cycloheximide cs 13
COc1ccc2nc(NC(=O)C3=NN(c4ccccc4)C(=O)CC3)sc2c1	Cycloheximide cs 18
Cc1c(Cl)cccc1-n1ncc(C(=O)NC2CCCC2)c1C1CCN(C(=O)OC(C)(C)C)CC1	none (no result: LmPK inhibitor, Cycloheximide cs, FBPA Giardia inh, Shiga toxin inh)
Cc1ccc(-c2nc(CS(=O)CC(=O)NCc3ccc(F)cc3)c(C)o2)cc1 (stereo not drawn)	none (no result: FBPA Giardia inh)
O=C(COc1ccccc1)NCC(=O)NC1=NCCS1	none
CCCCN(C)C(=O)c1cc2c(s1)-c1ccccc1S(=O)(=O)C2	Cycloheximide cs 21
COc1ccc(NN=Nc2ccc([N+](=O)[O-])cc2)cc1	Cycloheximide cs 32
O=C(NCCc1cccs1)c1ccc(CS(=O)Cc2ccc(Cl)cc2)o1 (stereo not drawn)	Sm TGR block 45µM (no result: FBPA Giardia inh)
CC1CCCN(C(=O)Cn2nnc(-c3ccccc3F)n2)C1 (stereo not drawn)	Cycloheximide cs 39, Shiga toxin inh 49
COc1cc(C(=O)Nc2cc3c(cc2N2CCCCC2)n(C)c(=O)n3C)cc(OC)c1OC	none
O=C(NC1CCCCC1)c1ccc(CS(=O)Cc2ccc(Cl)cc2)o1 (stereo not drawn)	Sm TGR block 45µM (no result: FBPA Giardia inh)
